SMN2 splice up: SMN2 splice variant enhancement; HEK293 SMN2-luciferase splicing reporter, luminescence, 30-36 h; Potency, µM (top dose mostly 46.1 µM), most hits filed as activators; 2.8% of 210,000 active; note: nearly all actives have a fitted effect of over 55% in size
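HEK293 cells carry an SMN2 […]–luciferase reporter in which exon 7 inclusion puts luciferase in frame. Cells were plated 10-12 h before compound addition, then incubated 30-36 h at 37C. ONE-Glo luminescence was read; sodium butyrate at 4.5 mM final served as control.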
NPC1 prom act: activates the NPC1 promoter; Huh7 NPC1 promoter luciferase reporter, 24 h; Potency, µM (highest dose often 9.22 µM), usual class: activators; 2.4% of 320,000 active; AID 485313; note: nearly all actives have a fitted effect of over 60% in size
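Luminescence read-out of NPC1 promoter-driven luciferase in stably transfected Huh7 cells; compounds delivered in DMSO and left 24 h at 37C, 5% CO2, qHTS titration format.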
FLuc modulator: inhibits or activates purified firefly luciferase, miR-21 counter-screen. 6.9% of 360,000 active. Potency, µM (top dose mostly 57.5 µM), most hits filed as inhibitors. P08659. purified FLuc, Km substrates, luminescence inhibition. AID 588342; note: nearly all actives have a fitted effect of over 55% in size
Target sequence (P08659 whole entry, looked up): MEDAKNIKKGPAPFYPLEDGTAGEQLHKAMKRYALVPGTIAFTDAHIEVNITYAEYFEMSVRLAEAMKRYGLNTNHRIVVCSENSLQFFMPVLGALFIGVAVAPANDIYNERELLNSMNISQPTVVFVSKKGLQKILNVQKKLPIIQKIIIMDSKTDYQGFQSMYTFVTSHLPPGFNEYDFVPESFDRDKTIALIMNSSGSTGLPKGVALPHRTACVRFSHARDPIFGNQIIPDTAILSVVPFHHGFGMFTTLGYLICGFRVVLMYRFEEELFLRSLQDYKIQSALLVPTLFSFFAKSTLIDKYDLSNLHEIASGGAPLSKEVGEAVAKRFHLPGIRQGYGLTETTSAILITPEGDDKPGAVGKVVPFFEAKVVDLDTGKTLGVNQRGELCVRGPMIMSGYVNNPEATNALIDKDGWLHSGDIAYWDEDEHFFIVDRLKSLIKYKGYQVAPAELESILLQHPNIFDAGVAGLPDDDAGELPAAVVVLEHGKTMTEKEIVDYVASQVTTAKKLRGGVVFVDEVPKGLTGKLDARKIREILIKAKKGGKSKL
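Purified P. pyralis luciferase (10nM final) with 10uM D-luciferin and 10uM ATP (Km levels) in 50mM Tris acetate pH 7.5, 10mM Mg acetate, 0.01% Tween-20, 0.05% BSA; qHTS 6-point titration, ~60 µM downward; luminescence read.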
ELG1 DNA repair: blocks ELG1-dependent DNA repair in HEK293T cells; HEK293T ELG1-luciferase reporter, luminescence, 16 h; DNA damage induced by 5-fluorouridine; Potency, µM (series often up to 46.1 µM), most hits filed as inhibitors; 2.3% of 330,000 active; note: nearly all actives have a fitted effect of over 55% in size
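Quantitative HTS, concentration-response format. 2,000 cells/well co-treated with 5-fluorouridine and compound, 16 hr in 5% CO2 at 37 °C; ONE-Glo luminescence read after 30 min.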
ELG1 genotox: induces genotoxicity in HEK293T cells with luciferase-tagged ELG1. HEK293T ELG1-luciferase reporter, luminescence, 16 h. Potency, µM (highest dose often 46 µM), hits mostly activators. 1.3% of 330,000 active; note: nearly all actives have a fitted effect of over 60% in size
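HEK293T cells expressing luciferase-tagged ELG1 were exposed to compound or DMSO vehicle for 16 hr at 37 °C and 5% CO2. Luciferase activity was then measured with ONE-Glo after 30 min at room temperature.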
Rab9 promoter act: Rab9 promoter activation; Potency, µM (doses to about 9.22 µM), hits mostly activators; AID 485297; Huh7 Rab9 promoter-luciferase reporter, luminescence, 24 h; 2.8% of 320,000 active; note: nearly all actives have a fitted effect of over 60% in size
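Cells were plated at 1500 per well in reduced-serum medium with 10% FBS and left 2 h. Compound in DMSO was then added for 24 h at 37 °C. Reporter signal was read by luminescence after 10 min with luciferase detection reagent.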
Numbers stand for hits; i = inactive; ? = inconclusive; nt = no result given; ! = a repeat was not active; [ ] = another dose, or the depositor's remark. Only some compounds are listed: those with a hit (about 9.2% of all), similar ones and a draw of the others. Calls come from the whole dose curve; as a rule, active = well fitted curve in the direction sought with a large enough effect; inconclusive = small, poorly fitted or top-dose-only effect, or another doubt; inactive = no such curve, though single readings can be large; an effect the other way counts as inactive or inconclusive.

SMILES | SMN2 splice up | NPC1 prom act | FLuc modulator | ELG1 DNA repair | ELG1 genotox | Rab9 promoter act
Cc1ccc(OCC(=O)N2CCCCC2)c(Br)c1 | 20µM | ? | ? | ? | i | ?
COc1cccc(/C=C/C(=O)c2ccc3c(c2)OCCO3)c1OC | nt | 3.2µM | 0.76µM | ? | ? | ?
COc1ccc(Br)cc1/C=N/Nc1ccccn1 | nt | i | i | i | i | i
CCOC(=O)C1CCN(c2nc(N)c3c(N)nc(SCC(=O)O)cc3c2C#N)CC1 | nt | i | 16.9µM | i | i | i
CCCOc1ccc(-c2nc(=S)[nH][nH]2)cc1 | 13µM | i | ? | ? | ? | ?
Cc1c(C(=O)Nc2ccccc2F)sc2nc3n(c(=O)c12)CCC3 | nt | 2.8µM | 19µM! | ? | ? | 2.5µM
COc1ccc2nc3sc(C(=O)NCc4cccs4)c(N)c3cc2c1 | 3.5µM | 3.5µM | 0.76µM | ? | ? | 4µM
Cc1ccc(C(=O)NCC(=O)Nc2ncccc2C)s1 | nt | i | i | i | i | i
COc1ccc(Cl)cc1N(C)C(=O)Cc1noc2ccc(C)cc12 | nt | nt | i | nt | nt | nt
CCOC(=O)c1ccccc1NC(=O)CSc1ncc(CO)n1Cc1ccc(C)cc1 | nt | nt | i | nt | nt | nt
O=C1C2C3C=CC(C3)C2C(=O)N1c1nc2ccccc2s1 (stereo unspecified) | i | i | 19µM | i | i | i
CN(CC(=O)Nc1ccccc1C(F)(F)F)C(=O)C1CCN(C(=O)c2ccc(Cl)cc2)CC1 | nt | i | i | i | i | i
CC(C)CCNC(=O)c1cccc(C(=O)NCCC(C)C)c1 | i | i | i | i | i | i
CCc1nc(SCc2cc(=O)c3cc(F)ccc3[nH]2)n[nH]1 | nt | nt | i | nt | nt | nt
O=C(Nc1cccs1)Nc1ccc(Br)cc1F | i | i | 12µM | ? | i | i
COc1cc2c(C#N)c(N3CCN(C)CC3)nc(N)c2c(N)n1 | i | i | ? | i | ? | i
O=C1C(C=NCc2ccccn2)=C(O)c2ccccc21 | 5.62µM | 2.24µM | 12µM | ? | ? | 3.98µM
O=C(Nc1ccc(Cl)c(Cl)c1)N1CCC(c2ccccc2)C1 (stereo unspecified) | nt | nt | 1.7µM | nt | nt | nt
O=CC(=O)c1ccccc1 | i | i | i | ? | i | i
Cc1ccc2nc(-c3ccc(C)c(NC(=O)CSc4ccc(Cl)cc4)c3)oc2c1 | ? | nt | 5.4µM | nt | nt | nt
Cc1cc(C)c(NC(=O)CNC(=O)COC(=O)CNC(=O)c2ccc(Cl)cc2Cl)c(C)c1 | nt | i | i | ? | i | i
Cc1cc2cc(CN(CCN3CCOCC3)C(=O)Nc3ccccc3F)c(=O)[nH]c2cc1C | nt | i | i | ? | i | i
Cc1ccc(N2N=C(C(=O)O)CCC2=O)cc1Cl | nt | i | i | i | i | i[1.84 µM]
CCc1nnc(NS(=O)(=O)c2ccc(NS(=O)(=O)c3ccccc3[N+](=O)[O-])cc2)s1 | nt | i | i | i | i | i
O=C(Nc1ccc(N2CCOCC2)c(Cl)c1)c1ccco1 | 12.6µM | 1.41µM | 9.53µM | ? | 2.59µM | 3.55µM
SMILES | SMN2 splice up | NPC1 prom act | FLuc modulator | ELG1 DNA repair | ELG1 genotox | Rab9 promoter act
CC(=O)Nc1ccc(/C=N/Nc2nc3ccccc3s2)cc1 | nt | 0.71µM | 0.95µM | ? | 2.6µM | 0.45µM
CCOC(=O)CSc1nnc(NC(=O)c2cccc([N+](=O)[O-])c2)s1 | i | i | 11µM | i | i | i
CC(=O)c1ccc(NC(=O)c2ccn[nH]2)cc1 | 11µM | 2µM | 9.5µM | ? | 10µM | 3.5µM
COCCNC(=O)c1cc(-c2cccs2)on1 | i | i | ? | ? | 14.6µM | 3.16µM
Fc1ccc(C2Nc3cccc4cccc(c34)N2)cc1 | nt | ? | ? | i | i | i
Cc1cc(OCc2cc(C(=O)NC(C)c3c(C)nn(C)c3C)no2)cc(C)c1Cl (stereo unspecified) | nt | 2.51µM | 6.75µM | ? | ? | 2.24µM
CN(C)C(=S)c1ccc2ccccc2n1 | i | i | i | i | i | i
CC(=O)c1cccc(NC(=O)Cn2c(=O)oc3cc(S(=O)(=O)NC4CCCC4)ccc32)c1 | i | nt | i | nt | nt | nt
COc1ccc(C=C(c2nc3ccccc3s2)c2nc3ccccc3s2)cc1O | i | i | 11µM | i | ? | i
CCC(C)(C)c1ccc(OCCCC[n+]2ccc(C)cc2)c(C(C)(C)CC)c1 | i | i | i | 10µM | i | i
Cc1ccc(NC(=O)Cn2nc(C(=O)O)c3ccccc3c2=O)c([N+](=O)[O-])c1 | nt | i | i | i | i | i
c1ccc2c(-c3nc(-c4ccncc4)no3)cccc2c1 | ? | ? | 11µM | ? | ? | ?
CCC(C)Sc1ccc([C@@H]2[C@H]3C(=O)N(C)C(=O)[C@H]3[C@]3(C(=O)OC)CCCN23)cc1 (stereo partly specified) | nt | nt | nt | i | i | nt
N=C1C(c2nc3ccccc3s2)=C(O)CN1Cc1ccco1 | ? | ? | ? | ? | 9.2µM | ?
O=C(CSc1nc(-c2ccccc2)nc2ccccc12)Nc1cccc(C(=O)O)c1 | i | i | 19µM | i | i | i
Nc1c(C(=O)Nc2ccc3c(c2)OCCO3)nnn1CCc1ccccc1 | ? | i | 15µM | ? | ? | i
COC(=O)c1ccc2c(c1)C(C)(C)C(/C=C/c1ccccc1O)=[N+]2C | i | i | 15µM | 6.5µM | ? | i
CC(N=C1NS(=O)(=O)c2ccccc21)C(=O)NCc1ccc(F)cc1 (stereo unspecified) | nt | nt | nt | i | i | nt
CCC(OCC(O)CN1CCN(CCN2C(=O)c3cccc4cccc(c34)C2=O)CC1)c1ccccc1 (stereo unspecified) | i | i | i | 21µM | i | i
Cc1cccc(-n2c(CCN3C(=O)c4ccccc4C3=O)nc3ccccc3c2=O)n1 | i | i | i | i | i | i
CCOc1cccc(CNc2ccc(O)cc2)c1OCc1ccccc1Cl | i | i | i | 18.4µM | i | i
Cc1cc(OCC(=O)OCC(=O)c2c(N)n(C)c(=O)n(C)c2=O)ccc1Cl | nt | i | nt | i | i | i
NC(=O)C1CCCN(C(=O)CNC(=O)C23CC4CC(CC(C4)C2)C3)C1 (stereo unspecified) | nt | i | i | i | i | i
CN(C)CCCNC(=O)C[C@H]1C[C@H](C(=O)N2CCOCC2)[C@@]2(C)c3[nH]c4cc(CCC(=O)N(C)C)ccc4c3CCN2C1=O | nt | nt | nt | i | i | nt
Cc1ccc(OCc2nc(-c3ccccn3)no2)c(Br)c1 | i | 0.1µM | 0.21µM | ? | 0.33µM | 0.28µM
CCOc1ccc(-c2noc(CCC(=O)NC)n2)cc1OCC | nt | i | i | i | i | i
O=C(O)c1cccc(-c2ccc(/C=N/Nc3ccc([N+](=O)[O-])cc3)o2)c1 | nt | i | 11µM | i | i | i
Cc1ccc(NC(=O)CNc2cccc(Br)c2)cc1S(=O)(=O)N1CCOCC1 | nt | nt | nt | 23µM | i | nt
COc1cc2c(cc1NC(=O)CCCN1C(=O)CCC1=O)oc1ccccc12 | ? | i | ? | ? | ? | i
